# Active and inactive are the calls of the source. Unless noted, how the calls were made is not given here.
# Key:
# [1] = compounds binding Alexa647 anti-His antibody – biochemical, small-molecule microarray, 635 nm fluorescence, artefact control for SMM control protein annotation, primary screen (AID 1128); conditions: higher = more signal;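 further: score merges feature fluorescence with signal-to-noise for each printed compound spot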
# [2] = system: Human papillomavirus type 1a E7 protein (residues 1-88); assay: HPV1a E7 small-molecule binders, primary screen, biochemical, small-molecule microarray, residues 1-88, 635 nm (AID 1129); conditions: small-molecule microarray binding, fluorescence 635 nm; higher = more signal
# [3] = molecular target: Focal adhesion kinase 1 (Homo sapiens) (UniProt Q05397); assay: PTK2 protein binding on printed compound slides – biochemical, small-molecule microarray, 635/667 nm fluorescence, BSA, DTT, primary screen (AID 1130); conditions: 635 nm fluorescence, higher = more signal;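 further: composite of spot emission at 667 nm and signal to noise over triplicate slides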
# Chain of Focal adhesion kinase 1 (Homo sapiens) (Q05397 whole entry, looked up): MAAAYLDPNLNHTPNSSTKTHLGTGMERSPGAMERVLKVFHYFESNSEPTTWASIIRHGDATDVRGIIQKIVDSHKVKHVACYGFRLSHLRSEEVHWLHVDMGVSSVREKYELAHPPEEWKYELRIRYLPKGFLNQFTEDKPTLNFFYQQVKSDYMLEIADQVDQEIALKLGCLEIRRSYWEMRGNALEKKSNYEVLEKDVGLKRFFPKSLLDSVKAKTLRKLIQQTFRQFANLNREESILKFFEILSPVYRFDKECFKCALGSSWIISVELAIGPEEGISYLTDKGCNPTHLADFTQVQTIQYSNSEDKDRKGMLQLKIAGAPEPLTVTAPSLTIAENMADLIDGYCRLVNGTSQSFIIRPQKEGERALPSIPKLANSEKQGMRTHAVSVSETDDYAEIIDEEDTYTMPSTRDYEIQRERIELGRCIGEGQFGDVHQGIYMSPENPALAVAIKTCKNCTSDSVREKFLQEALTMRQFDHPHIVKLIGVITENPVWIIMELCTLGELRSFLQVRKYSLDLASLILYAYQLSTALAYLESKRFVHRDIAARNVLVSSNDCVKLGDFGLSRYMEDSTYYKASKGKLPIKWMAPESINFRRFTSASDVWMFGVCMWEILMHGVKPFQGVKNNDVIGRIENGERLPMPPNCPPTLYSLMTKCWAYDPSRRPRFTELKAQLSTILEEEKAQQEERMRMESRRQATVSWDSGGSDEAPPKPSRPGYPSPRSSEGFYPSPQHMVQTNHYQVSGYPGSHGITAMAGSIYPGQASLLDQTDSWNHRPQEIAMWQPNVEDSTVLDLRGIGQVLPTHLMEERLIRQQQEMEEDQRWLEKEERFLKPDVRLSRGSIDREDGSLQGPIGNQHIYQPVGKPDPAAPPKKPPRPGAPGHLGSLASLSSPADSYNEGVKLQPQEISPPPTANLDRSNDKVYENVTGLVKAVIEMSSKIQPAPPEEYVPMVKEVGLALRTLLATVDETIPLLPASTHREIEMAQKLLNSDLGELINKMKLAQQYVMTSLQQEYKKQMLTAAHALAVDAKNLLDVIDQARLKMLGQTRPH
# [4] = system: Fibrinogen (Alexa647-labelled); assay: Alexa647-fibrinogen binding to printed small molecules – biochemical, small-molecule microarray, 635/667 nm fluorescence, artefact control for SMM control-protein annotation, profiling panel (AID 1131); conditions: fibrinogen-A647 binding fluorescence, higher = more signal;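 further: z-score merges 667 nm fluorescence with per-spot signal-to-noise over triplicate slides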
# [5] = molecular target: Follistatin (Homo sapiens) (UniProt P19883); assay: FST protein binding to printed compounds – biochemical, small-molecule microarray, 635/667 nm fluorescence, primary screen (AID 1132); conditions: 635 nm fluorescence, higher = more signal
# Chain of Follistatin (Homo sapiens) (P19883 whole entry, looked up): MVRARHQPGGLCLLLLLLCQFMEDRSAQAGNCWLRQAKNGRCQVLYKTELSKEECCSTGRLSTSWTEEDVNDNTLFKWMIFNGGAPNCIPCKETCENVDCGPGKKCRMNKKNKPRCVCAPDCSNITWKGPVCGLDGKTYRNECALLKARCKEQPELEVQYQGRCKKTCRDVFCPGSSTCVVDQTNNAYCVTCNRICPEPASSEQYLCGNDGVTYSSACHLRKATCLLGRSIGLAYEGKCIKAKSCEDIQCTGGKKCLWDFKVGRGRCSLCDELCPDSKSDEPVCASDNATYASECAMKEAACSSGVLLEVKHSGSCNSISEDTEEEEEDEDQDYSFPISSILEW
# [6] = molecular target: Fibroblast growth factor 2 (Homo sapiens) (UniProt P09038); assay: basic fibroblast growth factor binding to printed compounds – biochemical, small-molecule microarray, 635/667 nm fluorescence, primary screen (AID 1133); conditions: FGF2, fluorescence 635/667, higher = more signal
# Chain of Fibroblast growth factor 2 (Homo sapiens) (P09038 whole entry, looked up): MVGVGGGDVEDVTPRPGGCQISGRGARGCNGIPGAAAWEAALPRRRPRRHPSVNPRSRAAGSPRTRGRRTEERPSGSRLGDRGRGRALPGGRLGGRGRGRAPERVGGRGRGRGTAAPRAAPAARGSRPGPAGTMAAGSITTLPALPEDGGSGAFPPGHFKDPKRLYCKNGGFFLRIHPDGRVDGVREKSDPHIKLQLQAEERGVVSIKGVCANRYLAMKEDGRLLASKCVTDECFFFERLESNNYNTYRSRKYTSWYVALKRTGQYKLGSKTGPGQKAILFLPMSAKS
# [7] = JC-1 mitochondrial potential readout, lung cancer cells – cell-based, A549, JC-1 fluorescence, basal, 24 h, 100 nL, profiling panel (AID 1138); conditions: higher = more signal;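 further: A549 lung adenocarcinoma cells under basal conditions with no added stimulus; test concentration not given here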
# Lefty1 = Lefty1 protein binding to printed compounds – biochemical, small-molecule microarray, 635/667 nm fluorescence, primary screen (AID 1139); conditions: fluorescence 635/667, higher = more signal
# [8] = system: wheat germ agglutinin (Triticum aestivum), Alexa647-labelled; assay: Alexa647-WGA lectin binding to printed small molecules – biochemical, small-molecule microarray, 635/667 nm fluorescence, artefact control for SMM control-protein annotation, profiling panel (AID 1140); conditions: WGA-A647 binding, 635 nm fluorescence, higher = more signal;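 further: score merges 667 nm feature emission with signal to noise over triplicate slides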
# [9] = molecular target: Luciferin 4-monooxygenase (Photinus pyralis) (UniProt P08659); assay: inhibition of purified Photinus pyralis luciferase – biochemical, luminescence, purified enzyme, 2006 set, primary screen (AID 1141); conditions: purified firefly luciferase, SteadyGlo luminescence, 30 min; higher = more signal, called active from +8 up or from −8 down;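 further: cell-free assay with purified firefly luciferase at 100 ng per well in PBS; test concentration not given here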
# Chain of Luciferin 4-monooxygenase (Photinus pyralis) (P08659 whole entry, looked up): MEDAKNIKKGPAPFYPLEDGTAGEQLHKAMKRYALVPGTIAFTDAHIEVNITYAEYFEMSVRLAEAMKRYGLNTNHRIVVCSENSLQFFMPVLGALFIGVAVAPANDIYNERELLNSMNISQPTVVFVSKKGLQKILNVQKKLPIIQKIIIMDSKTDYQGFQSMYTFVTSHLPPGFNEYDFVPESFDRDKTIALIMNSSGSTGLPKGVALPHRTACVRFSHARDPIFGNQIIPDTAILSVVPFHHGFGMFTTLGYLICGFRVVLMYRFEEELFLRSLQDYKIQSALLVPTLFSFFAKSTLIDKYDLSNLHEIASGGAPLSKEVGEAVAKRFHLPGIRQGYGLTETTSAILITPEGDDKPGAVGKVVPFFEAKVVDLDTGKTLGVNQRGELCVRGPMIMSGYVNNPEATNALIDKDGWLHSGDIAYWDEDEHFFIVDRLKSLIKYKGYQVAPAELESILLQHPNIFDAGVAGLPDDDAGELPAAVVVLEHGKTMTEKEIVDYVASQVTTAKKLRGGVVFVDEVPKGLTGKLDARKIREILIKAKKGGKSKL
# [10] = system: Wnt5a (protein binding on small-molecule microarray); assay: small molecules binding Wnt5a protein – biophysical, small-molecule microarray, 635/667 nm fluorescence, primary screen (AID 1142); conditions: 635 nm fluorescence, higher = more signal;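 further: fluorescence read at 667 nm with signal to noise per printed feature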
# [11] = ATP-based viability of Huh7 replicon cells – cell-based, CellTiter-Glo luminescence, basal, 48 h, cytotoxicity control for HCV replication inhibitor project, primary screen (AID 1143); conditions: higher = more signal, called active from +8 up or from −8 down;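 further: Huh7 hepatoma cells carrying a hepatitis C replication reporter with no stimulus; test concentration not given here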
# [12] = Pseudomonas biofilm growth suppression – PAO1 strain, BacTiter-Glo luminescence, LB-PBS, primary screen (AID 1144); conditions: P. aeruginosa PAO1 biofilm, 12 h, higher = more signal
# [13] = basal CRE-LacZ reporter activity in PC12 – cell-based, unstimulated, primary screen (AID 1145); conditions: no forskolin, luminescence, 4.5 h, higher = more signal, called active from +8 up or from −8 down
# [14] = forskolin-driven CRE-LacZ activity in PC12 – cell-based, CRE-LacZ reporter, forskolin-stimulated, primary screen (AID 1146); conditions: luminescence, 4.5 h, higher = more signal, called active from +8 up or from −8 down;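 further: PC12 cells with 6xCRE LacZ reporter stimulated by forskolin 10 µM; beta-galactosidase reporter signal reflecting CREB driven transcription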
# [15] = molecular target: Streptavidin (Streptomyces avidinii) (UniProt P22629); assay: compounds binding control protein streptavidin – biophysical, small-molecule microarray, 635/667 nm fluorescence, artefact control for SMM compound annotation, primary screen (AID 1147); conditions: higher = more signal;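 further: signal reflects streptavidin binding to arrayed compounds as a control protein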
# Chain of Streptavidin (Streptomyces avidinii) (P22629 whole entry, looked up): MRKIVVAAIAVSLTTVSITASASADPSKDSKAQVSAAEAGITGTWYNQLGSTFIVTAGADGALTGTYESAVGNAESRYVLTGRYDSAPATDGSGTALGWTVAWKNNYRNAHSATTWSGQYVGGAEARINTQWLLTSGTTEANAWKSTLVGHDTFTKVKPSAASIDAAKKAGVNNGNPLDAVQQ
# [16] = probe aInhba binding on compound microarray – biochemical, small-molecule microarray, 635/667 nm fluorescence, primary screen (AID 1148); conditions: higher = more signal;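 further: score merges 667nm spot fluorescence with signal-to-noise for antibody binding to printed compounds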
# Torsin-1A (Homo sapiens) [17] = molecular target: Torsin-1A (Homo sapiens) (UniProt O14656); assay: TOR1A wild-type binding on microarray – cell lysate, small-molecule microarray, lysate, 635/667 nm, primary screen (AID 1149); conditions: COS7 hTOR1A-WT lysate, 635 nm fluorescence, higher = more signal
# Chain of Torsin-1A (Homo sapiens) (O14656 whole entry, looked up): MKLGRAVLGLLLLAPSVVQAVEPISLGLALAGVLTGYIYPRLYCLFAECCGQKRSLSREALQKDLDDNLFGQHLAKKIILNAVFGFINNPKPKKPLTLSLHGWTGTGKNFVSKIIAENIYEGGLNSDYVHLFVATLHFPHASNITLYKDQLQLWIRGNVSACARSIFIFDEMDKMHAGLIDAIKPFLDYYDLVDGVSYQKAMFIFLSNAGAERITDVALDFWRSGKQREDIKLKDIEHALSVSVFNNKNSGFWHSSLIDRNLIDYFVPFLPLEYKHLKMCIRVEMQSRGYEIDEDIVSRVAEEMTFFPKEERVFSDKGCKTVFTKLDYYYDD
# Torsin-1A (Homo sapiens) [18] = molecular target: Torsin-1A (Homo sapiens) (UniProt O14656); assay: torsin A mutant lysate binding on microarrays – cell lysate, small-molecule microarray, COS7 lysate, 635/667 nm fluorescence, primary screen (AID 1150); conditions: COS7 hTOR1A mutant lysate, 635 nm fluorescence, higher = more signal;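 further: score pools 667 nm emission and signal to noise measuring lysate protein binding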
# [19] = system: Sonic hedgehog protein (Shh); assay: Sonic hedgehog microarray binding compounds – biochemical, small-molecule microarray, 635/667 nm fluorescence, primary screen (AID 1151); conditions: 635 nm fluorescence, higher = more signal;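 further: Shh protein binding to compounds spotted on small-molecule microarray slides; score combines spot fluorescence intensity with signal-to-noise across triplicate slides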
SMILES,composite z-score [1],composite z-score [2],composite z-score [3],composite z-score [4],composite z-score [5],composite z-score [6],z-score [7],composite z-score (Lefty1),composite z-score [8],z-score [9],composite z-score [10],z-score [11],z-score [12],z-score [13],z-score [14],composite z-score [15],composite z-score [16],composite z-score (Torsin-1A (Homo sapiens) [17]),composite z-score (Torsin-1A (Homo sapiens) [18]),composite z-score [19]
CN(C)CCCNC(=O)[C@@]1(C)c2ccccc2C(=O)N(Cc2ccccc2)[C@H]1c1ccc(CO)cc1,0.761,-1.49,-0.3,-0.995,0.392,-0.0132,-0.322,-0.067,-0.749,-0.0692 (inactive),0.0404,-1.97 (inactive),0.329 (inactive),0.389 (inactive),0.261 (inactive),-0.324,-0.176,-0.334,-0.365,0.498
[N-]=[N+]=Nc1ccccc1C[C@]1(C(N)=O)N=C(c2ccc(OCCCO)cc2)O[C@H]1c1ccccc1N=[N+]=[N-],1.91,1.21,-0.0221,0.941,0.228,0.132,-0.777,-0.24,0.448,-4.76 (inactive),0.611,-4.95 (inactive),-0.783 (inactive),1.6 (inactive),-1.25 (inactive),1.22,0.189,0.747,0.986,-0.191
COC(=O)[C@@]1(Cc2ccccc2)[C@H]2c3cc(C(=O)N(C)C)n(CCN4CNCC4=O)c3C[C@H]2CN1C(=O)c1ccccc1,3.19,0.644,-0.619,-1.2,-0.64,-0.8,0.697,-2.13,1.45,0.394 (inactive),0.569,0.106 (inactive),-0.505 (inactive),0.0007 (inactive),0.547 (inactive),1.54,1.28,3.83,4.06,-1.85
CCOC(=O)C1=CC[C@@H](c2ccc(OCc3ccccc3)c(OC)c2)N(S(=O)(=O)c2ccc(C)cc2)[C@H]1c1ccc(SC)cc1,1.44,1.24,0.398,0.715,0.761,0.159,-0.219,0.542,0.71,0.107 (inactive),0.683,-1.51 (inactive),0.765 (inactive),0.967 (inactive),0.137 (inactive),1.42,0.113,1.28,1.4,0.249
O=C1O[C@@H](c2ccccc2)[C@@H](c2ccccc2)N2[C@@H](c3ccc(OCCO)cc3)[C@]3(C(=O)Nc4ccccc43)[C@@H](C(=O)O)[C@H]12,2.37,0.177,-0.0546,0.679,0.197,-0.406,-0.75,0.044,0.125,-1.43 (inactive),0.615,-4.21 (inactive),-0.148 (inactive),-0.258 (inactive),0.273 (inactive),0.0928,0.697,0.043,1.65,0.301
COc1ccc(-c2cc3c(c(CCc4ccccc4)n2)[Si](C(C)C)(C(C)C)OC3)cn1,0.0933,-0.765,-0.192,-0.284,0.323,-0.025,-0.585,0.496,-0.289,1.17 (inactive),-0.131,-0.817 (inactive),-0.0937 (inactive),-0.127 (inactive),0.307 (inactive),0.294,-0.0986,0.188,-0.168,0.434
CCCCCCCCCCC(O)C1C=CC2C(=O)N(C)C(=O)C2N1NC(=O)OC(C)(C)C (stereo not given),0.179,0.995,0.723,0.907,-0.406,-0.531,-1.2,-0.19,0.474,-1.33 (inactive),-0.121,-3.15 (inactive),0.918 (inactive),0.632 (inactive),0.584 (inactive),0.548,0.0198,-0.436,0.0812,-0.813
[N-]=[N+]=Nc1ccccc1C[C@]1(C(=O)N2CCOCC2)N=C(c2ccc(OCCCO)cc2)O[C@H]1c1ccccc1,2.06,1.21,0.3,0.905,1.42,1.81,2.81,0.435,1.2,-2.31 (inactive),1.01,-3.57 (inactive),0.567 (inactive),0.204 (inactive),-0.0807 (inactive),0.65,-0.0279,1.14,0.272,0.276
O=C1C2C=CC(C(O)c3ccccc3)N(Nc3ccccc3F)C2C(=O)N1c1ccccc1 (stereo not given),0.513,0.506,0.0669,0.168,-0.0118,-0.248,0.462,0.347,0.0842,0.541 (inactive),0.1,-1.7 (inactive),0.298 (inactive),0.0707 (inactive),0.39 (inactive),0.23,-0.127,-0.292,-0.493,-0.244
C=C(/C(=C/C[C@H](OC(C)=O)c1ccccc1OCCO)c1cc(C(=O)OC)ccc1OC)C(C)C,2.68,0.278,-0.164,0.0823,0.494,0.428,-0.139,0.501,0.151,-0.475 (inactive),0.608,-3.44 (inactive),0.48 (inactive),13.6 (active),-0.556 (inactive),-1.06,0.0906,0.356,1.53,1.4

# — PubChem BioAssay
